Assay outcomes as filed in PubChem.
GALK inh: galactokinase (human) inhibition. P51570. Purified GALK, Kinase-Glo residual ATP luminescence. Potency, µM (top dose mostly 57.5 µM), without a hit: at the top dose activity change, negative = inhibition, hits mostly inhibitors. actives 0.007% (n = 270,000). AID 1868
Target sequence (P51570 whole entry, looked up): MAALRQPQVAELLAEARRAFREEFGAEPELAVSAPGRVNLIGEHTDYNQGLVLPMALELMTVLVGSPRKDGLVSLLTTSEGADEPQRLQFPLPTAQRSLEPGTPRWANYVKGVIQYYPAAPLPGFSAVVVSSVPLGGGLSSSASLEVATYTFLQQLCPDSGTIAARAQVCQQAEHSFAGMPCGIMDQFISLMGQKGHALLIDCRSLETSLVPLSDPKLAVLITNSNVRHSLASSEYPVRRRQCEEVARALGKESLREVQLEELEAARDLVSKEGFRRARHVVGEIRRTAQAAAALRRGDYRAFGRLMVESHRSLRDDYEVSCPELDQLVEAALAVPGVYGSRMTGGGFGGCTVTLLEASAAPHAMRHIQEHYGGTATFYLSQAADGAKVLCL
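Quantitative HTS: GALK 5 nM, ATP 35 uM, galactose 100 uM, 1 h room temperature, then luciferase-based ATP detection.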
Eya2 phos inh: inhibitors of human Eya2 phosphatase activity; O00167; AID 488837; recombinant Eya2, OMFP fluorescence dephosphorylation (OMFP is methylfluorescein phosphate); actives 0.006% (n = 330,000); Potency, µM (series often up to 76.9 µM), without a hit: top-dose activity, negative = inhibition, actives largely listed as inhibitors
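Eya2 protein (added as 0.2 uM solution) was preincubated with compound for 10 min at ambient temperature in 50 mM HEPES pH 7.5, 50 mM NaCl, 5 uM MgCl2, 0.05% BSA, 1 mM DTT. OMFP (added at 50 uM) then reacted 10 min; fluorescence read at 485/525 nm.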
RGS4 inhibitor: blocks human RGS4-accelerated GTP hydrolysis | AID 504845 | Transcreener GDP fluorescence polarization, RGS4-accelerated GTP hydrolysis | Potency, µM (series often up to 114 µM), inactives show top-dose activity change, negative = inhibition, hits mostly inhibitors | actives 0.039% (n = 390,000) | P49798; also: nearly all actives have a fitted effect of over 75% in size
Target sequence (P49798 whole entry, looked up): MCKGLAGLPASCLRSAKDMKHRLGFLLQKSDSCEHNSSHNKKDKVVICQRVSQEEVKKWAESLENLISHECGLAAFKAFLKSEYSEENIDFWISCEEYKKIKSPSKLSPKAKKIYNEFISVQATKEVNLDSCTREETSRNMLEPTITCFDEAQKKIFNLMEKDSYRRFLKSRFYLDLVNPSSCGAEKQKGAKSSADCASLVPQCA
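MLSMR compounds (23 nl, pin-transferred) preincubated 10 min at room temperature with a 500nM (2x) first reagent, then RGS4 at 900nM (2x) plus Transcreener GDP mix added; fluorescence polarization (620/688 nm) read before and after 90 min at 30 °C.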
TrxR1 inh: inhibitors of rat thioredoxin reductase 1; Potency, µM (highest dose often 114 µM), inactives show at the top dose activity change, negative = inhibition, hits mostly inhibitors; recombinant rTrxR1, NADPH fluorescence consumption, selenite substrate; AID 588453; actives 1% (n = 390,000); O89049; also: nearly all actives have a fitted effect of over 65% in size
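Rat TrxR1 (90 nM in the dispensed reagent) was pre-reduced with 400 uM NADPH for 5 min at room temperature, then incubated with compound for 15 min. After 400 uM selenite was added, NADPH fluorescence (Ex 340/Em 450 nm) was followed for 8 min.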
TrxR1 substrate: substrates of rat thioredoxin reductase 1; AID 588456; O89049; actives 0.01% (n = 390,000); Potency, µM (titrated, usually from 114 µM), inactives show top-dose activity change, negative = substrate turnover; purified TrxR1 substrate turnover, NADPH consumption readout; also: nearly all actives have a fitted effect of over 50% in size
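Rat TrxR1, dispensed at 90 nM, was prereduced with 400 uM NADPH (final) for 5 min at ~22 deg C, then incubated with compound 15 min before 400 uM selenite. A first-read NADPH fluorescence drop versus no-compound background flagged substrates.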
USP2a block: inhibitors of human ubiquitin-specific protease USP2a; USP2 core, Ub-CHOP2 coupled fluorogenic reporter, 485/531; O75604; AID 463254; Potency, µM (series often up to 38.3 µM), inactives show at the top dose activity change, negative = inhibition, actives largely listed as inhibitors; actives 0.01% (n = 330,000);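 also: plate controls were DMSO wells for no effect and full inhibition by NEM control for full effect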
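USP2 core (10nM final) preincubated 30min RT with compound in 20mM Tris-HCl pH 8.0, 2mM CaCl2, 2mM beta-mercaptoethanol, 0.05% CHAPS; 25nM Ub-CHOP2 plus 25nM reporter substrate added, fluorescence (Ex485/Em531) read after 60min.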
Starred values were filed as active, the others as inactive; i = inactive; ? = inconclusive; . = not tested or not shown; [ ] = another dose, or the depositor's remark. Hits are enriched below; roughly 1% of the tested compounds scored in any of these assays. Calls follow the shape of the dose curve; as a rule, active = well fitted curve in the direction sought with a large enough effect; inconclusive = small, poorly fitted or top-dose-only effect, or another doubt; inactive = no such curve, though single readings can be large; an effect the other way counts as inactive or inconclusive. Unless noted, % is scaled to controls: 0 for no effect and ±100 for the full control effect; potency is read from the fitted curve at half-maximal effect.

SMILES | GALK inh | Eya2 phos inh | RGS4 inhibitor | TrxR1 inh | TrxR1 substrate | USP2a block
C#Cc1cccc(Nc2ncnc3cc(OC)c(OC)cc23)c1 | . | . | 170.0%[56.9 µM] | . | . | .
O=c1oc2c(O)c(O)cc3c(=O)oc4c(O)c(O)cc1c4c23 | . | 0.1% | ? | 5.0% | 4.2% | 1.12µM*
Cc1ccccc1-c1n[nH]c(=S)n1/N=C/C=C/c1ccco1 | 1.9% | 10.3% | ? | 3.98µM* | -6.4% | 3.9%
O=c1oc2ccccc2c2oc3cc(O)c(O)cc3c12 | -1.3% | -8.5% | -19.6% | -3.1% | 3.5% | -14.5%
O=C(/C=C/c1ccco1)NC(=S)Nc1ccc(N2CCCC2)cc1 | 0.3% | -11.0% | ? | 50.1µM* | -17.9% | -0.6%
COCCN1C(=O)c2oc3ccccc3c(=O)c2C1c1ccc(C(=O)OC)cc1 (stereo not drawn) | -3.1% | 8.4% | -15.0% | 17.1%[57.1 µM] | 8.3%[57.1 µM] | 0.9%
O=C(N/N=C/c1ccc([N+](=O)[O-])o1)c1ccccc1NS(=O)(=O)c1cccs1 | 5.2% | 3.8% | -11.5% | 39.8µM* | -1.3% | 5.3%
CCC(C)NC(=O)C1CCN(C(=O)c2cc3sccc3n2Cc2ccc(Cl)cc2)CC1 (stereo not drawn) | . | . | 18.8% | 3.4% | 1.0% | .
CC[n+]1c(/C=C/C=C/N(C(C)=O)c2ccccc2)sc2ccccc21 | -1.8% | 14.4% | ? | ? | -20.0% | 4.6%
COc1ccc(/C=c2\[nH]c(=O)/c(=C/c3ccc(OC)cc3)[nH]c2=O)cc1 | . | . | . | 21.4% | 6.9% | .
CCc1cccc(CC)c1NC(=S)NCCc1ccc(O)c(O)c1 | 9.5% | -7.5% | -23.6% | 6.31µM* | -8.5% | -0.9%
COc1ccccc1/C=C/C(=O)NNC(=O)c1cc(C)oc1C | . | -7.7% | 14.2% | -16.2% | 0.5% | -0.5%
COCCNC(=O)c1cc2cc3ccc(OC)cc3nc2o1 | -5.1% | -5.5% | -1.2% | 70.8µM* | 868.3% | 2.0%
NCC(O)COc1cccc2ccccc12 (stereo not drawn) | . | . | i | . | . | .
Cc1ccc(/C=C2\SC(=S)N(C3CCS(=O)(=O)C3)C2=O)o1 (stereo not drawn) | 0.4% | 12.5% | -15.8%[11.4 µM] | 15.8µM* | -18.3% | 3.0%
Cc1ccc(S(=O)(=O)N(C)C)cc1NC(=O)c1cc(-c2ccco2)nc2ccccc12 | -0.5% | -8.1% | ? | 3.55µM* | 63.1% | 2.0%
CC(=O)Nc1ccn(C2OC(C(COC(C)=O)NC(=O)C3CCCN3C(=O)OC(C)(C)C)C(OC(C)=O)C2OC(C)=O)c(=O)n1 (stereo not drawn) | . | . | 4.7% | 7.2% | -5.3% | .
O=[N+]([O-])c1ccc(Sc2cccc3cccnc23)c([N+](=O)[O-])c1 | -2.7% | 16.2% | -45.2% | 47.5% | 3.0% | 2.6%
O=C(O)c1ccc(CNc2ncnc3nc[nH]c23)cc1 | . | . | 10.3% | 12.8% | -1.2% | .
C/C=C1\COC(C(=O)NCc2ccncc2)(C(F)(F)F)C=C1C=C1CCCCC1 (stereo not drawn) | . | . | 10.4% | 17.8µM* | -3.5% | .
CC(C)(C)C(=O)NCC12C=CC(O1)C1C(=O)N(c3ccccc3)C(=O)C12 (stereo not drawn) | -0.3% | -17.0% | ? | 17.8µM* | 1.2% | 2.5%
O=[N+]([O-])c1ccccc1S(=O)(=O)N1CCN(c2nc(-c3cccs3)nc3ccccc23)CC1 | . | . | 20.2% | 15.8% | -2.7% | .
Cc1c(Cl)cnc(NC(=O)COC(=O)/C=C/c2ccco2)c1Cl | . | -15.3% | ? | 15.8µM* | 0.4% | 1.0%
CCCCCCOc1ccc(CC(=O)O)cc1 | . | . | . | 1.5% | -1.0% | .
O=C(O)CN1C(=O)C2C3CC(C2C1=O)C1C(c2ccccc2)c2sc(=O)[nH]c2SC31 (stereo not drawn) | 1.1% | -2.1% | -37.9% | -9.8% | -2.2% | 4.5%
SMILES | GALK inh | Eya2 phos inh | RGS4 inhibitor | TrxR1 inh | TrxR1 substrate | USP2a block
CS(=O)(=O)c1ccc(S(=O)CC(=O)OCc2ccccc2)c([N+](=O)[O-])c1 (stereo not drawn) | -1.2% | -0.4% | ? | 2.82µM* | 6.1%[57.1 µM] | 3.1%
CCOC(=O)c1ccc2c(c1)[C@@H]1C=CC[C@@H]1[C@H](c1cccc(OC)c1OC)N2 | . | . | 2.5% | 17.9% | 4.4% | .
CN(C)c1ccc(C2CCc3ccccc3N2C(=O)c2ccccc2)cc1 (stereo not drawn) | . | . | . | 9.9%[0.0914 µM] | 5.6% | .
COc1cc(/C=C/c2ccnc3ccccc23)ccc1N(C)C | . | . | . | -8.9% | -7.9% | .
O=C(/C=C/c1ccco1)NCc1ccc2c(c1)OCO2 | -2.2% | 3.6% | ? | 35.5µM* | 2.2% | -1.0%
COC(=O)C(N)Cc1ccc(O)c(O)c1 (stereo not drawn) | -1.9% | 3.3% | 45.0% | -21.8% | -2.8% | 1.7%
O=C(/C=C/c1ccccc1)c1ccccc1 | 3.1% | -1.2% | ? | ? | -7.6% | 1.0%
O=S(=O)(CCN1CCCCC1)Oc1ccc(Cl)cc1Cl | -2.0% | 1.5% | -16.9% | 0.891µM* | 2.5% | 0.3%
CCOC(=O)CCCCC(=O)c1[nH]c(=O)[nH]c1CSc1nc(C)cc(=O)[nH]1 | -1.2% | -17.0% | 0.4% | 3.16µM* | 10.8% | 0.2%
Cc1ccc(CNC(=O)CSc2ccc(-c3ccco3)nn2)cc1 | 0.6% | 5.2% | -19.0% | ? | -11.9% | 2.3%
COc1ccccc1CNC(=O)COC(=O)c1cc(-c2ccco2)nc2ccccc12 | 0.6% | 4.8% | ? | ? | 25.5% | -1.1%
